“And” between values parts separate entries of the source, which are not always exact repeats. Equal values may be shown once. Out of some 5,500 compounds screened, about 2,000 (36%) were called active. Another 18% or so got no clear call; they are omitted. Cut-off read from the data, not from the text of the source: active = normalized growth mostly below about 0.91 (no sharp cut-off); inconclusive = no clear call, values can overlap the other calls; inactive = mostly above about 0.92. The list shows a part of the results.
Experiment: chemical genetic growth profiling, strain panel (AID 1159580);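 note: tested at 20 µM; growth read once vehicle control cultures reached saturation at 30 °C; 1 = growth at the plate median or of vehicle wells; lower values mean less growth of the strain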
Conditions: S. cerevisiae deletion strains, growth OD

Measured: normalized growth

CC(=O)O[C@]1(C(C)=O)CCC2C3C[C@H](C)C4=CC(=O)CC[C@]4(C)C3CC[C@@]21C (stereo partly drawn)
inactive: locus YAL021C, strain ccr4, active compounds read low 1 | locus YAL026C, strain drs2, active compounds read low 0.992 | locus YAL030W, strain snc1, active compounds read low 0.968 | locus YBL061C, strain skt5, active compounds read low 0.964 | locus YBR009C, strain hhf1, active compounds read low 0.955 | locus YBR021W, strain FUR4, active compounds read low 0.993 | locus YBR023C, strain chs3, active compounds read low 0.924 | locus YBR171W, strain sec66, active compounds read low 0.95 | locus YBR229C, strain ROT2, active compounds read low 0.993 | locus YBR231C, strain swc5, active compounds read low 0.971 | locus YBR279W, strain paf1, active compounds read low 0.97 | locus YCL011C, strain gbp2, active compounds read low 0.931 | locus YCL016C, strain dcc1, active compounds read low 0.916 | locus YCL029C, strain bik1, active compounds read low 0.957 | locus YCL061C, strain MRC1, active compounds read low 0.965 | locus YCL069W, strain vba3, active compounds read low 0.958 | locus YCR088W, strain abp1, active compounds read low 0.961 | locus YDL005C, strain med2, active compounds read low 0.959 | locus YDL035C, strain GPR1, active compounds read low 1.01 | locus YDL040C, strain nat1, active compounds read low 0.971 | locus YDL074C, strain BRE1, active compounds read low 0.983 | locus YDL101C, strain DUN1, active compounds read low 0.993 | locus YDL185W, strain tfp1, active compounds read low 0.956 | locus YDL192W, strain arf1, active compounds read low 0.966 | locus YDR001C, strain nth1, active compounds read low 0.97 | locus YDR069C, strain doa4, active compounds read low 0.992 | locus YDR101C, strain arx1, active compounds read low 0.999 | locus YDR150W, strain NUM1, active compounds read low 0.99 | locus YDR159W, strain sac3, active compounds read low 0.971 | locus YDR162C, strain NBP2, active compounds read low 0.993 | locus YDR195W, strain ref2 1.07 | locus YDR297W, strain sur2, active compounds read low 0.971 | locus YDR318W, strain mcm21, active compounds read low 0.961 | locus YDR334W, strain swr1, active compounds read low 0.96 | locus YDR335W, strain msn5, active compounds read low 0.971 | locus YDR388W, active compounds read low 0.989 | locus YDR502C, strain sam2, active compounds read low 0.954 | locus YEL003W, strain gim4, active compounds read low 0.987 | locus YEL037C, strain rad23, active compounds read low 0.962 | locus YEL061C, strain CIN8 (second series), active compounds read low 0.97 | locus YEL061C, strain CIN8, active compounds read low 0.991 | locus YER015W, strain faa2, active compounds read low 0.969 | locus YER016W, strain bim1, active compounds read low 0.975 | locus YER110C, active compounds read low 0.96 | locus YER111C, strain swi4, active compounds read low 0.96 | locus YER155C, strain BEM2 (second series), active compounds read low 0.976 | locus YER155C, strain BEM2, active compounds read low 0.98 | locus YER167W, strain BCK2, active compounds read low 0.977 | locus YFR010W, strain ubp6, active compounds read low 0.981 | locus YGL078C, strain dbp3, active compounds read low 0.982 | locus YGL086W, strain mad1, active compounds read low 0.995 | locus YGL167C, strain pmr1, active compounds read low 0.948 | locus YGL173C, strain kem1, active compounds read low 0.969 | locus YGL227W, strain vid30, active compounds read low 0.969 | locus YGL240W, strain doc1, active compounds read low 0.98 | locus YGL248W, strain PDE1, active compounds read low 0.992 | locus YGL253W, strain hxk2, active compounds read low 0.91 | locus YGR135W, strain pre9, active compounds read low 0.912 | locus YGR252W, strain gcn5, active compounds read low 0.926 | locus YHR013C, strain ard1, active compounds read low 0.968 | locus YHR027C, strain rpn1, active compounds read low 0.984 | locus YHR030C, strain SLT2, active compounds read low 0.997 and 0.999 | locus YHR079C, strain IRE1 (second series), active compounds read low 0.979 | locus YHR079C, strain IRE1, active compounds read low 0.98 | locus YHR094C, strain hxt1, active compounds read low 0.991 | locus YHR129C, strain ARP1, active compounds read low 0.993 | locus YHR200W, strain rpn10, active compounds read low 0.982 | locus YIL066C, strain RNR3, active compounds read low 0.991 | locus YIL073C, strain SPO22, active compounds read low 0.932 | locus YIL125W, strain kgd1, active compounds read low 0.996 | locus YIR030C, strain dcg1, active compounds read low 0.962 | locus YJL092W, strain hpr5, active compounds read low 0.964 | locus YJL095W, strain BCK1 (second series), active compounds read low 0.953 | locus YJL095W, strain BCK1, active compounds read low 0.961 and 1 | locus YJL115W, strain asf1, active compounds read low 0.969 | locus YJL129C, strain trk1, active compounds read low 0.902 | locus YJL134W, strain LCB3, active compounds read low 0.993 | locus YJL154C, strain vps35, active compounds read low 0.964 | locus YJL164C, strain tpk1, active compounds read low 0.97 | locus YJL166W, strain qcr8, active compounds read low 0.926 | locus YJL168C, strain set2, active compounds read low 0.985 | locus YJL187C, strain SWE1 (second series), active compounds read low 0.985 | locus YJL187C, strain SWE1, active compounds read low 0.976 | locus YJR043C, strain POL32, active compounds read low 1.03 | locus YJR066W, strain TOR1, active compounds read low 0.958
active: locus YDR137W, strain rgp1, active compounds read low 0.839 | locus YDR392W, strain spt3, active compounds read low 0.635 | locus YHR142W, strain chs7, active compounds read low 0.841

Reference: PubChem BioAssay AID1159580 (chemical genetic matrix, 2015)
